# Measurements reported in the supplement of paper PMC8728848.
# The entries come from a sample that favours the strongest signals as a whole.
# Experiments:
# Test in all cases: glycan array binding signal (z-score within array); higher = stronger binding
# Conditions in all cases: glycan notation: IUPAC condensed, linker removed
# Neu5Ac(a2-3)Gal = target: Neu5Ac(a2-3)Gal
# Summary of the method: (§1)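 The Consortium for Functional Glycomics database supplied 3228 glycan arrays, of which those lacking an available protein sequence were dropped. The binding signal, a within-array Z-score, was averaged across arrays of the same protein sequence and across linkers. Negative scores can be read as non-binding.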
# [1] = target: Neu5Ac(a2-3)Gal(b1-3)GalNAc(b1-4)[Neu5Ac(a2-3)]Gal(b1-4)Glc
# Summary of the method: as §1
# [2] = target: Neu5Ac(a2-3)Gal(b1-3)GlcNAc
# Summary of the method: as §1
# [3] = target: Neu5Ac(a2-3)Gal(b1-3)GlcNAc(b1-3)Gal(b1-3)GlcNAc
# Summary of the method: as §1
# Neu5Ac(a2-3)Gal(b1-4)Glc = target: Neu5Ac(a2-3)Gal(b1-4)Glc
# Summary of the method: as §1
# [4] = target: Neu5Ac(a2-3)Gal(b1-4)GlcNAc(b1-3)Gal(b1-4)GlcNAc
# Summary of the method: as §1
# [5] = target: Neu5Ac(a2-3)Gal(b1-4)GlcNAc(b1-3)Gal(b1-4)GlcNAc(b1-3)Gal(b1-4)GlcNAc
# Summary of the method: as §1
# [6] = target: Neu5Ac(a2-3)Gal(b1-4)GlcNAc(b1-3)Gal(b1-4)[Fuc(a1-3)]GlcNAc
# Summary of the method: as §1
# [7] = target: Neu5Ac(a2-3)Gal(b1-4)[Fuc(a1-3)]GlcNAc6S
# Summary of the method: as §1
# [8] = target: Neu5Ac(a2-6)Gal(b1-4)GlcNAc(b1-2)Man(a1-3)[Man(a1-6)]Man(b1-4)GlcNAc(b1-4)GlcNAc
# Summary of the method: as §1
# [9] = target: Neu5Gc(a2-3)Gal(b1-4)[Fuc(a1-3)]GlcNAc
# Summary of the method: as §1
# [10] = target: Fuc(a1-2)Gal(b1-3)GalNAc(b1-4)[Neu5Ac(a2-3)]Gal(b1-4)Glc
# Summary of the method: as §1
# Fuc(a1-2)Gal(b1-3)GlcNAc = target: Fuc(a1-2)Gal(b1-3)GlcNAc
# Summary of the method: as §1
# Fuc(a1-2)Gal(b1-4)GlcNAc = target: Fuc(a1-2)Gal(b1-4)GlcNAc
# Summary of the method: as §1
# [11] = target: Fuc(a1-2)Gal(b1-4)[Fuc(a1-3)]GlcNAc(b1-3)Gal(b1-4)[Fuc(a1-3)]GlcNAc
# Summary of the method: as §1
# [12] = target: Fuc(a1-3)[Gal(b1-4)]GlcNAc(b1-2)Man(a1-3)[Fuc(a1-3)[Gal(b1-4)]GlcNAc(b1-2)Man(a1-6)]Man(b1-4)GlcNAc(b1-4)GlcNAc
# Summary of the method: as §1
# [13] = target: Gal(a1-4)Gal(b1-4)GlcNAc(b1-3)Gal(b1-4)Glc
# Summary of the method: as §1
# [14] = target: Gal(b1-4)GlcNAc(b1-3)[Gal(b1-4)GlcNAc(b1-6)]Gal(b1-4)GlcNAc
# Summary of the method: as §1
# [15] = target: Gal(b1-4)GlcNAc(b1-6)GalNAc
# Summary of the method: as §1
# Gal3S(b1-4)GlcNAc6S = target: Gal3S(b1-4)GlcNAc6S
# Summary of the method: as §1
# [16] = target: GalNAc(b1-3)Gal(a1-4)Gal(b1-4)GlcNAc
# Summary of the method: as §1
# [17] = target: GlcNAc(a1-3)Gal(b1-4)GlcNAc
# Summary of the method: as §1
# [18] = target: GlcNAc(a1-6)Gal(b1-4)GlcNAc
# Summary of the method: as §1
# Kdn(a2-6)Gal(b1-4)GlcNAc = target: Kdn(a2-6)Gal(b1-4)GlcNAc
# Summary of the method: as §1
# [19] = target: Man(a1-2)Man(a1-3)[Man(a1-2)Man(a1-6)]Man(a1-6)[Man(a1-2)Man(a1-2)Man(a1-3)]Man(b1-4)GlcNAc(b1-4)GlcNAc
# Summary of the method: as §1
# [20] = target: Man(a1-2)Man(a1-6)[Man(a1-3)]Man(a1-6)[Man(a1-2)Man(a1-2)Man(a1-3)]Man
# Summary of the method: as §1
# [21] = target: Man(a1-2)Man(a1-6)[Man(a1-3)]Man(a1-6)[Man(a1-2)Man(a1-2)Man(a1-3)]Man(b1-4)GlcNAc(b1-4)GlcNAc
# Summary of the method: as §1
# Man(a1-3)[Man(a1-6)]Man = target: Man(a1-3)[Man(a1-6)]Man
# Summary of the method: as §1
# [22] = target: Man(a1-3)[Man(a1-6)]Man(a1-6)[Man(a1-2)Man(a1-3)]Man(b1-4)GlcNAc(b1-4)GlcNAc
# Summary of the method: as §1
# [23] = target: Neu5Ac(a2-3)Gal(b1-3)[Neu5Ac(a2-3)Gal(b1-4)]GlcNAc
# Summary of the method: as §1
# [24] = target: Neu5Ac(a2-3)Gal(b1-4)GlcNAc(b1-2)Man(a1-3)[GlcNAc(b1-2)Man(b1-4)GlcNAc(b1-2)Man(a1-6)]Man(b1-4)GlcNAc(b1-4)GlcNAc
# Summary of the method: as §1
# [25] = target: Neu5Ac(a2-3)Gal(b1-4)GlcNAc(b1-3)GalNAc
# Summary of the method: as §1
# [26] = target: Neu5Ac(a2-3)Gal(b1-4)[Fuc(a1-3)]GlcNAc(b1-3)Gal
# Summary of the method: as §1
# [27] = target: Neu5Ac(a2-3)Gal(b1-4)[Fuc(a1-3)]GlcNAc(b1-6)[Neu5Ac(a2-3)Gal(b1-3)]GalNAc
# Summary of the method: as §1
# [28] = target: Neu5Ac(a2-6)Gal(b1-4)GlcNAc(b1-3)Gal(b1-3)GlcNAc
# Summary of the method: as §1
# [29] = target: Neu5Ac(a2-6)Gal(b1-4)GlcNAc(b1-3)Gal(b1-4)[Fuc(a1-3)]GlcNAc(b1-3)Gal(b1-4)[Fuc(a1-3)]GlcNAc
# Summary of the method: as §1
# Neu5Ac(a2-8)Neu5Ac = target: Neu5Ac(a2-8)Neu5Ac
# Summary of the method: as §1
# [30] = target: Neu5Ac(a2-8)Neu5Ac(a2-8)Neu5Ac
# Summary of the method: as §1
# [31] = target: Neu5Ac(b2-6)Gal(b1-4)GlcNAc
# Summary of the method: as §1
Binder,glycan array binding signal (z-score) (Neu5Ac(a2-3)Gal),glycan array binding signal (z-score) [1],glycan array binding signal (z-score) [2],glycan array binding signal (z-score) [3],glycan array binding signal (z-score) (Neu5Ac(a2-3)Gal(b1-4)Glc),glycan array binding signal (z-score) [4],glycan array binding signal (z-score) [5],glycan array binding signal (z-score) [6],glycan array binding signal (z-score) [7],glycan array binding signal (z-score) [8],glycan array binding signal (z-score) [9],glycan array binding signal (z-score) [10],glycan array binding signal (z-score) (Fuc(a1-2)Gal(b1-3)GlcNAc),glycan array binding signal (z-score) (Fuc(a1-2)Gal(b1-4)GlcNAc),glycan array binding signal (z-score) [11],glycan array binding signal (z-score) [12],glycan array binding signal (z-score) [13],glycan array binding signal (z-score) [14],glycan array binding signal (z-score) [15],glycan array binding signal (z-score) (Gal3S(b1-4)GlcNAc6S),glycan array binding signal (z-score) [16],glycan array binding signal (z-score) [17],glycan array binding signal (z-score) [18],glycan array binding signal (z-score) (Kdn(a2-6)Gal(b1-4)GlcNAc),glycan array binding signal (z-score) [19],glycan array binding signal (z-score) [20],glycan array binding signal (z-score) [21],glycan array binding signal (z-score) (Man(a1-3)[Man(a1-6)]Man),glycan array binding signal (z-score) [22],glycan array binding signal (z-score) [23],glycan array binding signal (z-score) [24],glycan array binding signal (z-score) [25],glycan array binding signal (z-score) [26],glycan array binding signal (z-score) [27],glycan array binding signal (z-score) [28],glycan array binding signal (z-score) [29],glycan array binding signal (z-score) (Neu5Ac(a2-8)Neu5Ac),glycan array binding signal (z-score) [30],glycan array binding signal (z-score) [31]
"PILRa (Homo sapiens), Q9UKJ1 (protein) MGRPLLLPLLPLLLPPAFLQPSGSTGSGPSYLYGVTQPKHLSASMGGSVEIPFSFYYPWELATAPDVRISWRRGHFHRQSFYSTRPPSIHKDYVNRLFLNWTEGQKSGFLRISNLQKQDQSVYFCRVELDTRSSGRQQWQSIEGTKLSITQAVTTTTQRPSSMTTTWRLSSTTTTTGLRVTQGKRRSDSWHISLETAVGVAVAVTVLGIMILGLICLLRWRRRKGQQRTKATTPAREPFQNTEEPYENIRNEGQNTDPKLNPKDDGIVYASLALSSSTSPRAPPSHRPLKSPQNETLYSVLKA",-0.314,-0.281,0.854,-0.15,-0.248,1.17,-0.327,-0.125,-0.092,-0.177,-0.343,,,,,,,,,,,,,,,,,,,,,,,,,,,,
"Ficolin B (Rattus norvegicus), P57756 (protein) MVLGSAALFVLSLCVTELTLHAADTCPEVKVLDLEGSNKLTILQGCPGLPGALGPKGEAGAKGDRGESGLPGHPGKAGPTGPKGDRGEKGVRGEKGDTGPSQSCATGPRTCKELLTRGYFLTGWYTIYLPDCRPLTVLCDMDTDGGGWTVFQRRIDGTVDFFRDWTSYKQGFGSQLGEFWLGNDNIHALTTQGTNELRVDLADFDGNHDFAKYSSFQIQGEAEKYKLILGNFLGGGAGDSLTSQNNMLFSTKDQDNDQGSSNCAVRYHGAWWYSDCHTSNLNGLYLRGLHKSYANGVNWKSWKGYNYSYKVSEMKVRLI",,,,,,,,,,,,-0.165,-0.197,-0.192,-0.205,-0.214,-0.169,1.56,-0.085,-0.2,-0.2,-0.127,0.051,-0.209,-0.224,-0.212,-0.18,-0.166,-0.182,3.17,5.65,-0.192,0.01,0.019,0.054,-0.204,3.73,2.69,8.52
